Where “and” joins values, the source holds several entries; their conditions need not be identical. Identical values can stand only once. Inconclusive results are not listed. Where a structure was tested more than once in an assay, its records may differ in their call. Calls of active or inactive are those of the source. How the source made its calls, unless noted: active means hit-call score of the fitted dose curve at least 0.9, where 1 is the maximum; inactive means score below 0.9.
Columns and labels:
[1] = read-out: Monocyte Chemoattractant Protein-1 (MCP1), CCL2 (gene 6347); experiment: BSK_SAg_MCP1: BioMAP Diversity Plus: SAg Assay for Monocyte Chemoattractant Protein-1 (MCP1) Biomarker Activity (AID 2283090); conditions: primary human HUVEC with PBMC; actives raise or lower the signal
In short: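 Values derive from bidirectional fitting of ELISA-measured MCP1 against DMSO controls. Readings were taken 24 h after dosing human vascular endothelial cells co-cultured with peripheral blood mononuclear cells under superantigen stimulation.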

[2] = read-out: E-selectin (Homo sapiens) (UniProt P16581); experiment: BSK_SAg_Eselectin: BioMAP Diversity Plus: SAg Assay for Eselectin Biomarker Activity (AID 2283091); conditions: primary human HUVEC with PBMC; actives raise or lower the signal
In short: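 Primary human endothelial cells and peripheral blood mononuclear cells were co-cultured and exposed to chemical for 24 hours. E-selectin levels were then quantified by ELISA, with bidirectional curve fitting normalised to DMSO controls.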

[3] = read-out: Monokine induced gamma interferon (MIG), CXCL9 (gene 4283); experiment: BSK_SAg_MIG: BioMAP Diversity Plus: SAg Assay for Monokine induced gamma interferon (MIG) Biomarker Activity (AID 2283092); conditions: primary human HUVEC with PBMC; actives raise or lower the signal
In short: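 Endothelial cells and PBMC were co-cultured, exposed to test chemicals, and sampled 24 h later. MIG was measured by ELISA, and responses were fitted in both directions relative to DMSO.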

[4] = BSK_SAg_PBMCCytotoxicity: PBMC Cytotoxicity Assessment in the BioMAP Diversity Plus: SAg Assay (AID 2283093); conditions: primary human HUVEC with PBMC;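 further: PBMC viability measured as Alamar Blue reduction fluorescence at 546/580 nm; fitted both ways against DMSO so a hit may be loss or gain of signal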;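 on AC50: PBMC superantigen activated with SEB plus TSST-1 one hour after compound addition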
In short: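 Alamar Blue reduction (6 h, 546/580 nm) reports PBMC cytotoxicity after 90 h superantigen activation (SEB, TSST-1; 20 ng/mL final each) with 1 h compound pre-treatment. Gain or loss of signal fitted versus DMSO.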

[5] = read-out: Interleukin-8 (IL8), CXCL8 (gene 3576); experiment: BSK_SAg_IL8: BioMAP Diversity Plus: SAg Assay for Interleukin-8 (IL8) Biomarker Activity (AID 2283094); conditions: primary human HUVEC with PBMC; actives raise or lower the signal
In short: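 Primary human endothelial cells with PBMC, exposed 24 h; IL-8 determined by ELISA, analysed bidirectionally relative to DMSO.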

[6] = BSK_SAg_Proliferation: Cell Proliferation Assessment in the BioMAP Diversity Plus: SAg Assay (AID 2283095); conditions: primary human HUVEC with PBMC;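 further: relative cell number as total protein by SRB absorbance in sub-confluent culture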
In short: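 A human primary co-culture of umbilical vein endothelium and blood mononuclear cells receives compound; relative cell number is quantified at 96 h by SRB staining and 560 nm absorbance, with DMSO-referenced bidirectional curve fitting.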

[7] = BSK_SAg_SRB: Viability Assessment in the BioMAP Diversity Plus: SAg Assay (AID 2283096); conditions: primary human HUVEC with PBMC;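 further: cells read one day after compound addition; hits may be either gain or loss of signal compared with DMSO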
In short: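 This overt-cytotoxicity endpoint quantifies protein in human endothelial/PBMC co-cultures at 24 h using SRB absorbance (560 nm) after trichloroacetic acid fixation. Values reflect signal change from the DMSO negative control, fitted bidirectionally.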

[8] = molecular target: human CYP19A1, CYP19A1 (gene 1588) (UniProt P11511); experiment: NVS_ADME_hCYP19A1: NovaScreen (NVS) CYP450-related Enzyme Activity (ADME) Assay for human CYP19A1 (AID 2283098; active means hit-call score of the fitted dose curve at least 0.9, where 1 is the maximum)
Sequence of human CYP19A1, CYP19A1 (gene 1588) (P11511 whole entry, looked up): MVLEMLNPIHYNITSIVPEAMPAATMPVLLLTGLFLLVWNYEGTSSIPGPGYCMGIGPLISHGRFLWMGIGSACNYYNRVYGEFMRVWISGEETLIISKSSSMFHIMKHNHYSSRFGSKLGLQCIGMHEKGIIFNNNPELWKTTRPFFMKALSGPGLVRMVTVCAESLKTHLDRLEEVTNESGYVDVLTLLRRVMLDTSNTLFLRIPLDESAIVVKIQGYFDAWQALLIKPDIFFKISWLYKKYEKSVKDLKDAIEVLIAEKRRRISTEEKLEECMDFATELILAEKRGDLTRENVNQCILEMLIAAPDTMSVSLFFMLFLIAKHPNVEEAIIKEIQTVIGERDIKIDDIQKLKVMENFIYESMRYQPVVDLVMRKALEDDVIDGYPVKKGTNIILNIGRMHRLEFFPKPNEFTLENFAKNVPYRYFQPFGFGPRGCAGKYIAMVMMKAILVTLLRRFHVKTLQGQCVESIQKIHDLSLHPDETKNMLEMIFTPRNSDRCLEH
In short: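 Compounds were first screened at 10 uM in duplicate against purified enzyme, with a fluorogenic substrate and fluorescence intensity detection after 0.5 h. Inhibition appears as reduced signal against acetonitrile control.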

[9] = molecular target: human CYP2A6, CYP2A6 (gene 1548) (UniProt P11509); experiment: NVS_ADME_hCYP2A6: NovaScreen (NVS) CYP450-related Enzyme Activity (ADME) Assay for human CYP2A6 (AID 2283099; active means hit-call score of the fitted dose curve at least 0.9, where 1 is the maximum)
Sequence of human CYP2A6, CYP2A6 (gene 1548) (P11509 whole entry, looked up): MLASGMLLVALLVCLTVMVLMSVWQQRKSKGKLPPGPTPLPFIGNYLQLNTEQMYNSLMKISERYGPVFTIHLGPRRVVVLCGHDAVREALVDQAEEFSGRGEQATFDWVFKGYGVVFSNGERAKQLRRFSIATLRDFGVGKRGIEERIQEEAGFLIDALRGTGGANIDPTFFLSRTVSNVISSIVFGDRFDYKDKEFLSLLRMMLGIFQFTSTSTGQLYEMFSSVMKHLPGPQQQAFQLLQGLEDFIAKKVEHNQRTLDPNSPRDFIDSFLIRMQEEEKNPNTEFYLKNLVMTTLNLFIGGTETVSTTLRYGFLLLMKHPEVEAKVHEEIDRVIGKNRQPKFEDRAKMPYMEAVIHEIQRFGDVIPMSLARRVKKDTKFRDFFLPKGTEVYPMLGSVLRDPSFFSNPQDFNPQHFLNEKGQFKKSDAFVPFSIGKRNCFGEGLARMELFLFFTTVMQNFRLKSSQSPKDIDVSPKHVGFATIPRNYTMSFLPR
In short: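 Recombinant human CYP2A6 from insect cells was incubated with chemical for 0.5 h and activity read by fluorescence. Single-concentration duplicates at 10 uM preceded concentration-response testing to 20 uM, with activity referenced to acetonitrile.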

[10] = molecular target: human CYP1A1, CYP1A1 (gene 1543) (UniProt P04798); experiment: NVS_ADME_hCYP1A1: NovaScreen (NVS) CYP450-related Enzyme Activity (ADME) Assay for human CYP1A1 (AID 2283100; active means hit-call score of the fitted dose curve at least 0.9, where 1 is the maximum)
Sequence of human CYP1A1, CYP1A1 (gene 1543) (P04798 whole entry, looked up): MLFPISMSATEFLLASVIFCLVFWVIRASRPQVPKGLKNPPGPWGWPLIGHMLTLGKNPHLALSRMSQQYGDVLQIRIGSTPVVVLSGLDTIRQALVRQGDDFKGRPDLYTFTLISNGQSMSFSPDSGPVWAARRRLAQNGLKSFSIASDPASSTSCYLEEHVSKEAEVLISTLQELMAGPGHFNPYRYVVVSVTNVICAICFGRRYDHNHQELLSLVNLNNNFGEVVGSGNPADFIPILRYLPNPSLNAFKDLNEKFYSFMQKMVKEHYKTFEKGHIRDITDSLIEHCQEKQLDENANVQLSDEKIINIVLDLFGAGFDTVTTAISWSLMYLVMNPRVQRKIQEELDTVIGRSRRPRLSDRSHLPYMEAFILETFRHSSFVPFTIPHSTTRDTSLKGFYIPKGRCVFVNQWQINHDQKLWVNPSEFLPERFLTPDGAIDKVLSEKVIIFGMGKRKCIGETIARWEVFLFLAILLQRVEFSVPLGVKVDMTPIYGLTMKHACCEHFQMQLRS
In short: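 Compounds first went through duplicate single-concentration testing at 10 uM against purified CYP1A1. Those passing a threshold such as 30% inhibition entered singleton dose-response, highest concentration 20 uM. Signal was fluorescence measured after 1 hour.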

Measured: AC50

Sequence of E-selectin (Homo sapiens) (P16581 whole entry, looked up): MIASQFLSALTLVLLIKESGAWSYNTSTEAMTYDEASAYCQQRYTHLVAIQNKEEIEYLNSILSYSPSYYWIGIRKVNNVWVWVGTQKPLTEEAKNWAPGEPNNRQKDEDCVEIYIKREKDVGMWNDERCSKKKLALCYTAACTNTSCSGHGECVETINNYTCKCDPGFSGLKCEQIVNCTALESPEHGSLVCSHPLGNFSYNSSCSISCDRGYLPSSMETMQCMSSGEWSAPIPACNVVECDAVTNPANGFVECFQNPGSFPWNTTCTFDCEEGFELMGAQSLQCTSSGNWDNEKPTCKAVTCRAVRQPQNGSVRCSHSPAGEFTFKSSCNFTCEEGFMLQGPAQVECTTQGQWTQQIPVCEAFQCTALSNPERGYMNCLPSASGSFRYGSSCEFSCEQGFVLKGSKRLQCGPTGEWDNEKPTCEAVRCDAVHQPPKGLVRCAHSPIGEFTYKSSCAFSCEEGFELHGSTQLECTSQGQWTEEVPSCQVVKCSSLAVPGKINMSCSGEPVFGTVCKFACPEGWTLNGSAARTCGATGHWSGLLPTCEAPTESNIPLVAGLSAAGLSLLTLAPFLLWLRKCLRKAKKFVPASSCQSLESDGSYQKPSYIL

C#C[C@]1(O)CC[C@H]2[C@@H]3CCC4=CC(=O)CC[C@@H]4[C@H]3CC[C@@]21CC
active: [5] 6.98 µM
not listed: [8] | [9] | [10]
inactive: all other assays above

COC(=O)c1c(Cl)nn(C)c1S(=O)(=O)NC(=O)Nc1nc(OC)cc(OC)n1
not listed: [8] | [9] | [10]
inactive: all other assays above

O=C(O)C1(C(=O)Nc2ccc(Cl)cc2Cl)CC1
active: [6] 12.3 µM
not listed: [8] | [9] | [10]
inactive: all other assays above

COc1nc(C)nc(NC(=O)NS(=O)(=O)c2ccccc2OCCCl)n1
not listed: [8] | [9] | [10]
inactive: all other assays above

COC(=O)c1ccc(I)cc1S(=O)(=O)NC(=O)Nc1nc(C)nc(OC)n1
not listed: [8] | [9] | [10]
inactive: all other assays above

COC(=O)c1ccccc1S(=O)(=O)NC(=O)Nc1nc(OC(F)F)cc(OC(F)F)n1
not listed: [8] | [9] | [10]
inactive: all other assays above

CCN(CC)C(=O)c1cccc(C)c1
active: [7] 13.9 µM
not listed: [8] | [9] | [10]
inactive: all other assays above

CCC(C)OC(=O)N1CCCCC1CCO (stereo not drawn)
not listed: [8] | [9] | [10]
inactive: all other assays above

COc1c(Cl)ccc(Cl)c1C(=O)O
active: [1] 11.8 µM
not listed: [8] | [9] | [10]
inactive: all other assays above

CN(C)C(=O)Nc1ccc(Cl)c(Cl)c1
not listed: [8] | [9] | [10]
inactive: all other assays above

CC(C)(C)[C@@H](O)[C@@H](Cc1ccc(Cl)cc1)n1cncn1
active: [2] 8.51 µM | [4] 3.76 µM | [5] 7.99 µM | [6] 12.6 µM
inactive: [1] | [3] | [7]

COCCO
not listed: [8] | [9] | [10]
inactive: all other assays above

CCCOC(=O)NCCCN(C)C
not listed: [8] | [9] | [10]
inactive: all other assays above

CCCCOC(=O)[C@@H](C)Oc1ccc(Oc2ccc(C(F)(F)F)cn2)cc1
not listed: [8] | [9] | [10]
inactive: all other assays above

C[C@]12CC[C@@H]3c4ccc(O)cc4C[C@@H](CCCCCCCCCS(=O)CCCC(F)(F)C(F)(F)F)[C@H]3[C@@H]1CC[C@@H]2O (stereo partly drawn)
active: [2] 3.51 µM
not listed: [8] | [9] | [10]
inactive: all other assays above

CCCCOC(=O)C(C)Oc1ccc(Oc2ccc(C(F)(F)F)cn2)cc1 (stereo not drawn)
not listed: [8] | [9] | [10]
inactive: all other assays above

CCOC(=O)C(C)Oc1ccc(Oc2cnc3cc(Cl)ccc3n2)cc1 (stereo not drawn)
not listed: [8] | [9] | [10]
inactive: all other assays above

CCCN(CCC)c1c([N+](=O)[O-])cc(C(F)(F)F)c(N)c1[N+](=O)[O-]
active: [1] 31 µM | [2] 29.3 µM | [3] 31.7 µM | [4] 15 µM | [5] 20 µM | [6] 21 µM | [7] 14.7 µM

c1ccc(Nc2ccccc2)cc1
not listed: [8] | [9] | [10]
inactive: all other assays above

COC(=O)c1ccc(CNS(C)(=O)=O)cc1S(=O)(=O)NC(=O)Nc1nc(OC)cc(OC)n1
not listed: [8] | [9] | [10]
inactive: all other assays above

CCSC(=O)N(CC(C)C)CC(C)C
not listed: [8] | [9] | [10]
inactive: all other assays above

S=C(S)NCCNC(=S)S.[Mn+2].[S-]C([S-])=NCCN=C([S-])[S-].[Zn+2]
inactive: [1] | [2] | [3] | [4] | [5] | [6] | [7] | [8] | [9] | [10]
active: [2] 12.4 µM | [4] 7.86 µM and 20 µM

CCOC(=O)[C@H](C)Oc1ccc(Oc2nc3ccc(Cl)cc3o2)cc1
not listed: [8] | [9] | [10]
inactive: all other assays above

CCOC(=O)NCCOc1ccc(Oc2ccccc2)cc1
inactive: [3]
active: [1] 26.9 µM | [2] 31.8 µM | [4] 15.6 µM | [5] 30 µM | [6] 16.2 µM | [7] 20 µM

COC(=O)c1cccc(C)c1S(=O)(=O)NC(=O)Nc1nc(OCC(F)(F)F)nc(N(C)C)n1
not listed: [8] | [9] | [10]
inactive: all other assays above

CCCCC(CC)COC(=O)c1ccccc1C(=O)O (stereo not drawn)
not listed: [8] | [9] | [10]
inactive: all other assays above

CC1(C)C(C=C(Cl)Cl)C1C(=O)OCc1cccc(Oc2ccccc2)c1 (stereo not drawn)
inactive: [1] | [2] | [3] | [4] | [5]
active: [6] 14.8 µM | [7] 5.14 µM

CC(C)(c1ccc(O)cc1)c1ccc(O)cc1
active: [1] 20 µM | [2] 24.9 µM | [5] 14.5 µM | [6] 20.3 µM and 28.7 µM and 25.7 µM | [10] 5.22 µM
inactive: [1] | [2] | [3] | [4] | [5] | [7] | [8] | [10]

Cc1nn(C)c(Oc2ccccc2)c1C=NOCc1ccc(C(=O)OC(C)(C)C)cc1
inactive: [4]
active: [1] 7.6 µM | [2] 4.27 µM | [3] 19 µM | [5] 3.97 µM | [6] 8.08 µM | [7] 20 µM

CCOC(=O)c1ccc(O)cc1
not listed: [8] | [9] | [10]
inactive: all other assays above

CCCCCOC(=O)COc1cc(N2C(=O)C3=C(CCCC3)C2=O)c(F)cc1Cl
inactive: [1] | [3] | [4] | [5] | [7]
active: [2] 15.8 µM | [6] 14.3 µM
